From PubChem
In the library only some 4.6% were active in any assay of this set; here they are far more common.
VACV Venus inh – inhibitors of vaccinia virus (Venus reporter) | Vaccinia virus Venus reporter expression, fluorescence | Potency, µM (top dose mostly 36.5 µM), hits mostly inhibitors | 330,000 compounds, 0.46% hits | AID 720580; calls by dose curve; tested in A549 cells; note: nearly all actives have a fitted effect of over 30% in size
VACV mCherry inh – vaccinia inhibition (mCherry reporter) | 310,000 compounds, 0.63% hits | Potency, µM (series often up to 36.5 µM), hits mostly inhibitors | Vaccinia virus mCherry reporter infection, fluorescence | AID 720579; calls by dose curve; tested in A549 cells; note: nearly all actives have a fitted effect of over 35% in size
HCV inh – HCV inhibition; Huh7.5.1 HCVcc-Cre infection, luciferase reporter, 44 h; Potency, µM (doses to about 41.8 µM), usual class: inhibitors; 340,000 compounds, 3.4% hits; AID 651820; active = well fitted inhibition curve with a large enough effect; inconclusive = small, poorly fitted or top-dose-only effect, or another doubt; inactive = no such curve, though single readings can be large or run the other way
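Seed cells (1,000/well) for 4 h; treat with compound and infect with HCVcc-Cre, moi about 0.5. Incubate 44 h, then detect luciferase activity.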
MARV entry inh – inhibitors of Marburg virus binding or cell entry. Marburg virus pseudotyped entry inhibition, cell reporter. Potency, µM (top dose mostly 37.8 µM), usual class: inhibitors. 300,000 compounds, 1.8% hits. AID 540276; calls by dose curve; tested in HEK293 cells
Lassa entry inh – blocks Lassa virus binding to or entry into cells. 300,000 compounds, 1.2% hits. Potency, µM (top dose mostly 37.9 µM), most hits filed as inhibitors. Lassa virus pseudotype entry inhibition, cell reporter; calls by dose curve; tested in HEK293 cells; note: nearly all actives have a fitted effect of over 50% in size
Each line names hits and unclear results; the compound was inactive in the other large screens.

C#CCOCCOCCOCCNc1nc(N2CCN(C(=O)CCCCCCCCCCNC(=O)[C@H](CCCCN)n3cc(CCCC(=O)O)nn3)CC2)nc(N2CCN(C(=O)CCCCCCCCCCNC(=O)[C@H](CCCCN)n3cc(CCCC(=O)O)nn3)CC2)n1	HCV inh inconclusive (no result: MARV entry inh, Lassa entry inh)
O=C(COc1ccc(Cl)cc1)N1CCCC1	none
O=C(N/N=C/c1ccc(OC(F)F)cc1OC(F)F)c1ccc(Br)cc1	HCV inh inconclusive (no result: VACV Venus inh, VACV mCherry inh)
C=CCc1cccc(/C=N\n2cnnc2)c1O	none (no result: VACV Venus inh, VACV mCherry inh, HCV inh, Lassa entry inh)
COc1cc(C(=O)OCCCc2cc3ccccc3c(=O)o2)cc(OC)c1OC	none (no result: MARV entry inh, Lassa entry inh)
Cn1c(=O)[nH]c(=O)c2c1nc(CN1CCOCC1)n2Cc1ccccc1	none (no result: VACV Venus inh, VACV mCherry inh)
COC(=O)c1cc(S(=O)(=O)C(C)C)c(S(C)=O)s1 (configuration not stated)	VACV Venus inh inconclusive, VACV mCherry inh 10µM, MARV entry inh 11µM
O=C(Nc1c(C(=O)c2ccccc2)oc2ccccc12)c1cc(=O)c2ccccc2o1	none (no result: HCV inh)
C/C(=N\NC(=S)Nc1ccccc1C)c1cc2ccccc2o1	VACV mCherry inh inconclusive, HCV inh inconclusive, MARV entry inh inconclusive, Lassa entry inh inconclusive
COc1ccc(N2CCN(C(=O)c3ccc(CNS(=O)(=O)c4ccc(C)cc4)cc3)CC2)cc1	HCV inh 13µM, MARV entry inh inconclusive, Lassa entry inh inconclusive
Nc1ncc(Br)cc1S(=O)(=O)Nc1cc(C(F)(F)F)cc(C(F)(F)F)c1	VACV Venus inh inconclusive, VACV mCherry inh inconclusive, HCV inh inconclusive, MARV entry inh inconclusive, Lassa entry inh 14.1µM
COC(=O)C1=C(C)N(Cc2ccco2)C(=O)NC1c1ccc(Br)cc1 (configuration not stated)	MARV entry inh inconclusive (no result: VACV Venus inh, VACV mCherry inh, HCV inh)
CCn1c(N2CCN(CC(=O)c3c(C)n(C)c4ccccc34)CC2)nc2c1c(=O)[nH]c(=O)n2C	VACV Venus inh inconclusive (no result: VACV mCherry inh)
COc1ccc(OCC(=O)Nc2ccc3c(c2)N(C)C(=O)c2ccccc2S3)cc1	none (no result: HCV inh, MARV entry inh)
O=C(Nc1cc(S(=O)(=O)N2CCOCC2)ccc1N1CCOCC1)c1ccc([N+](=O)[O-])s1	HCV inh 12.6µM (no result: VACV Venus inh, VACV mCherry inh, MARV entry inh, Lassa entry inh)
CC(C)Oc1ccc(C(=O)NCC2Cc3cc(Cl)cc(-c4ncccn4)c3O2)cc1 (configuration not stated)	none (no result: HCV inh, MARV entry inh, Lassa entry inh)
O=C(CN1C(=O)COc2ccccc21)NCCCN1CCOCC1	none
COCc1cc(C)nc2sc3c(c12)NC(c1ccc(O)cc1)N(c1ccc(C)cc1)C3=O (configuration not stated)	MARV entry inh inconclusive, Lassa entry inh inconclusive (no result: HCV inh)
Cc1ccc(S(=O)(=O)NCc2ccc(C(=O)N3CCN(c4ccc([N+](=O)[O-])cc4)CC3)cc2)cc1	HCV inh 4µM (no result: VACV Venus inh, VACV mCherry inh, MARV entry inh, Lassa entry inh)
Cc1oc(-c2ccc(Cl)cc2)nc1CS(=O)CC(=O)NCCCN(C)C1CCCCC1 (configuration not stated)	HCV inh 10µM, MARV entry inh inconclusive (no result: VACV Venus inh, VACV mCherry inh)
Cc1ccc(/C=N/NC(=O)c2cc(C)oc2C)cc1	HCV inh inconclusive, MARV entry inh 10µM, Lassa entry inh inconclusive
COc1ccc(C(=O)N/N=C/c2cccc3cccnc23)cc1	VACV Venus inh inconclusive, MARV entry inh inconclusive, Lassa entry inh inconclusive (no result: VACV mCherry inh)
Cc1ccc2nc(/C(C#N)=C\c3ccc(N4CCCCC4)c([N+](=O)[O-])c3)[nH]c2c1	VACV mCherry inh inconclusive, HCV inh 7.08µM, MARV entry inh inconclusive, Lassa entry inh inconclusive
CCSc1nsc(NC(=O)Nc2cccc(F)c2)n1	VACV Venus inh inconclusive, HCV inh 10µM, MARV entry inh inconclusive, Lassa entry inh inconclusive
CCCOc1ccc(/C=N/Nc2ccccc2[N+](=O)[O-])c(O)c1	MARV entry inh 4.47µM, Lassa entry inh 2.82µM
O=C(/C=C/c1ccc(Cl)cc1)Nc1cc(S(=O)(=O)N2CCOCC2)ccc1N1CCOCC1	VACV Venus inh inconclusive, VACV mCherry inh inconclusive, HCV inh inconclusive, MARV entry inh inconclusive, Lassa entry inh 4.47µM
CCc1ccc(CNCc2ccc(OCC(O)CN(C)Cc3ccccc3)cc2)nc1 (configuration not stated)	VACV mCherry inh inconclusive, HCV inh 11.2µM (no result: MARV entry inh, Lassa entry inh)
Cc1ccc(-c2nc(CS(=O)CC(=O)NCCN3CCCC3)c(C)o2)cc1 (configuration not stated)	none (no result: Lassa entry inh)
C#CCOCCOCCOCCNc1nc(N2CCN(C(=O)CCCCCCCCCCNC(=O)[C@H](CCCCN)n3cc(CCO)nn3)CC2)nc(N2CCN(C(=O)CCCCCCCCCCNC(=O)[C@H](CCCCN)n3cc(CCO)nn3)CC2)n1	VACV Venus inh inconclusive (no result: MARV entry inh, Lassa entry inh)
